Pf growth 48h: Primary qHTS for delayed death inhibitors of the malarial parasite plastid, 48 hour incubation. P. falciparum luciferase growth in erythrocytes, 48 h. Potency, µM (highest dose often 28.7 µM), without a hit: at the highest dose activity change, negative = inhibition, most hits filed as inhibitors. actives 5.9% (n = 310,000). AID 504832, 2011; note: % is set by controls: 0 for no effect and ±100 for the full control effect
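Erythrocytes infected with P. falciparum carrying an integrated firefly luciferase reporter (2% hematocrit, 0.1% parasitemia final) were exposed to compounds in RPMI 1640 with 0.5% Albumax at 37 C, 5% CO2. Growth inhibition was scored as reduced luminescence.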
NS1 inh: qHTS Assay for Inhibitors of Influenza NS1 Protein Function; Potency, µM (top dose mostly 46.1 µM), inactives show at the highest dose activity, positive = more growth; actives 0.4% (n = 270,000); calls by dose curve; note: actives are rising curves; nearly all actives have a fitted effect of over 50% in size
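S. cerevisiae expressing influenza A NS1, grown in glucose, washed, then diluted 1:100 into pH 6.0 -URA galactose medium with 23 nl compound. Growth recovery read as OD600; NS1-free strain serves as control.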
Pf growth 96h: Primary qHTS for delayed death inhibitors of the malarial parasite plastid, 96 hour incubation; actives 6.9% (n = 320,000); Potency, µM (doses to about 28.7 µM), for the others: top-dose activity change, negative = inhibition, hits mostly inhibitors; AID 504834, 2011; P. falciparum luciferase reporter growth, 96 h; note: % is set by controls: 0 for no effect and ±100 for the full control effect
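Two-generation exposure (96 h) targets delayed-death phenotype. Reporter parasites carrying integrated firefly luciferase, in red cells at 2% hematocrit and 0.05% parasitemia final, kept at 37 C, 5% CO2; luminescence loss indicates inhibition.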
SARS PLpro yeast: qHTS of Yeast-based Assay for SARS-CoV PLP; S. cerevisiae expressing SARS-CoV PLpro, growth rescue; Potency, µM (doses to about 32.9 µM), inactives show top-dose activity, positive = growth rescue, hits mostly activators; actives 0.19% (n = 330,000); AID 485353, 2010; calls by dose curve; note: 0% is about no effect; nearly all actives have a fitted effect of over 55% in size
Active calls of the source: *; ? = inconclusive; nt = no result shown; [ ] = remark or other dose. Only some compounds are listed: those with a hit (about 10% of all), similar ones and a draw of the others. Unless noted, calls come from the whole dose curve; as a rule, active = well fitted inhibition curve with a large enough effect; inconclusive = small, poorly fitted or top-dose-only effect, or another doubt; inactive = no such curve, though single readings can be large or run the other way. Potency is the fitted concentration of half-maximal effect.

SMILES | Pf growth 48h | NS1 inh | Pf growth 96h | SARS PLpro yeast
CCc1nn(CC(=O)N2CCCCCC2)c(=O)c2cc3ccccc3n12 | -3% | -2% | -23% | 2%
COC(=O)CCNC(=O)c1nn(Cc2ccccc2)c(=O)c2ccccc12 | -5% | -4% | -14% | -3%
CC(=O)N1c2ccccc2Oc2cc3ccccc3cc21 | 1.9µM* | -43% | ? | -37%
Cc1csc(NC(=O)CCC(=O)N(CC(=O)NC2CCCCC2)c2ccccc2)n1 | -26% | -15% | 48% | 0%
Cc1ccc(C(=O)Nc2ccccn2)cc1S(=O)(=O)N1CCOCC1 | 22% | nt | 0% | 0%
CCc1ccc(C2CC(=O)N(c3cccc(F)c3)C3=C2C(=O)OC3)cc1 (configuration not stated) | -11% | nt | ? | -3%
CCCc1nc2sc3ccccc3c(=O)c2c(=O)n1Cc1ccc(OC)cc1 | ? | 5% | 10µM* | 0%
CN(C)c1ccc(SC#N)cc1 | 6.6µM* | -4% | 2.9µM* | 1%
COc1ccc(S(=O)(=O)N(C)CC(=O)NCCc2ccccc2)cc1OC | ? | -4% | 15µM* | 0%
COc1cc(C(O)CO)ccc1OS(=O)(=O)O (configuration not stated) | -5% | -6% | 8% | nt
COc1ccccc1NC(=O)N1CCC(c2nc3ccccc3o2)CC1 | 12% | nt | 23µM* | -2%
CCOc1ccc(C(=O)/C=C/c2cc(OC)c(OC)c(OC)c2)cc1 | ? | -33% | -4% | -7%
Cc1ccccc1OC1CCN(C(=O)c2cc(COc3ccccc3)on2)CC1 | -1% | -27% | ? | -7%
O=C(c1cc2c(=O)n3ccccc3nc2s1)N1CCOCC1 | 111% | 3% | 5.2µM* | -1%
Cc1noc(C)c1NC(=O)Nc1ccc2c(c1)C(=O)N([C@H](C)CO)C[C@H](C)[C@@H](CN(C)C(=O)Nc1c(C)noc1C)O2 | nt | nt | nt | 2%
COc1ccc(OCc2cc(C(=O)NC3CCc4ccccc43)no2)c(Cl)c1 (configuration not stated) | -20% | 4% | 10µM* | ?
CN1CCN(CCNC(=O)c2ccc3nc(-c4ccc(F)cc4)c(-c4ccc(F)cc4)nc3c2)CC1 | 9.3µM* | 4% | ? | -4%
CN1C(=O)NC(c2ccccc2)C2=C1CN(Cc1ccco1)C2=O (configuration not stated) | 4% | -9% | 8% | 0%
COc1ccc(N2CC(C(=O)Nc3nnc(SCc4cccnc4)s3)CC2=O)cc1 (configuration not stated) | ? | -1% | 13µM* | -7%
CCC(C)[C@H](NC(=O)C1CC(=O)N(c2ccc(OC)cc2)C1)C(=O)NC1CCCC1 (some centres not stated) | 14% | 1% | ? | -3%
COC(=O)CCC(=O)OC1(C)C(=O)C=C2C=C(C3CC3)N(Cc3ccc4c(c3)OCO4)C=C2C1=O (configuration not stated) | ? | 1% | 13µM* | 1%
CCOC(=O)c1c(C)nc(C)c(C(=O)OCC)c1-c1ccc(Br)cc1 | -23% | -14% | 13µM* | 29%
COCCn1c(SCC(=O)NCC2CCCO2)nc2c([nH]c3ccccc32)c1=O (configuration not stated) | 84% | 6% | 2% | -2%
Nc1c(C(=O)NC2CCCCC2)c2nc3ccccc3nc2n1/N=C/c1ccco1 | 15% | -2% | 9.3µM* | -5%
Cc1nc2c(C(=O)N3CCOCC3)cnn2c(C)c1Cc1ccc(Cl)cc1 | 3% | 1% | ? | -6%
SMILES | Pf growth 48h | NS1 inh | Pf growth 96h | SARS PLpro yeast
CC(Oc1ccc(Cl)cc1Cl)C(=O)Nc1ccc(N2CCN(C)CC2)cc1 (configuration not stated) | 13µM* | -1% | 69% | 0%
Cc1[nH]c(C)c(S(=O)(=O)N2CCCCC2C)c1C(=O)N1CCCC1 (configuration not stated) | 2% | 5% | -8% | 1%
COc1ccccc1N(CC(=O)N/N=C(\C)c1ccc(F)cc1)S(=O)(=O)c1ccccc1 | ? | nt | ? | -8%
CCCc1cc(NCCCCO)n2c(nc3ccccc32)c1C#N | 9.3µM* | -7% | 3.3µM* | 6%
Cc1cc(=O)oc2c(C)c(OCC(=O)N3CCN(C(=O)C4COc5ccccc5O4)CC3)ccc12 (configuration not stated) | 10µM* | 16% | 9.3µM* | 4%
CC(C)(C)C1CCC2(CC1)CCN(CCCN1CCOCC1)CC2 | nt | -8% | nt | nt
O=C(NCc1ccccc1)c1ccc(CS(=O)(=O)c2ccccc2)o1 | nt | -1% | 10µM* | -1%
COc1ccc(OC)c(N2Cc3cc(C)c(C)cc3C2)c1 | 2.9µM* | -18% | nt | ?
Clc1ccc(-n2nnnc2-c2cnc3ccccc3c2-c2ccccc2)cc1 | 5.2µM* | -1% | 10µM* | -1%
COc1ccc(OCC(=O)NNC(=O)C(=O)Nc2ccccc2)cc1 | nt | nt | nt | -1%
COc1ccc(CCOC(=O)c2ccc(N)c([N+](=O)[O-])c2)cc1 | 10% | -19% | ? | -7%
Cc1sc2nc(C3CC3)nc(SCC(=O)N3CCc4ccccc4C3)c2c1C | ? | 5% | ? | -12%
Cc1cc(N/N=C/c2ccc(O)c(C)c2O)nc(-c2ccccc2O)n1 | 5.9µM* | 3% | ? | -80%
CC(C)CCNC(=O)c1ccc(OC2CCN(S(=O)(=O)N(C)C)CC2)cc1 | -24% | -4% | -28% | -1%
CCOc1ccc(NC(=O)c2cccc3c2C(=O)N(Cc2cccnc2)C3)cc1 | ? | -38% | 2% | -1%
CC1(C)Cc2c(C#N)c(OCC(=O)c3ccc(Cl)cc3)nc(-c3ccco3)c2CO1 | ? | -16% | ? | -4%
O=S(=O)(c1ccc(F)cc1)N1CCN(c2nc(-c3cccnc3)nc3ccccc23)CC1 | 9.3µM* | nt | 10µM* | -4%
CC1CCCN(S(=O)(=O)CCNC(=O)c2ccccc2)C1 (configuration not stated) | 20% | nt | 34% | -4%
COc1ccc(N2CCN(C(=O)CCCn3c(=O)c4cccn4c4cccnc43)CC2)cc1 | 12µM* | 12% | 43% | -3%
Fc1ccccc1-c1csc(=Nc2cccnc2)n1CC1CCCO1 (configuration not stated) | 8.3µM* | -3% | 12µM* | -5%
COc1ccc(Cc2noc(CN(C)CCN3CCc4ccccc4C3)n2)cc1OC | -70% | 1% | 7.4µM* | -1%
CCOC(=O)c1c(-c2ccc(C)o2)csc1NC(=O)CSc1ncn[nH]1 | nt | 6% | 15µM* | -17%
CC(C)CCNC(=O)CCc1nnc2n(CCCOC(C)C)c(=O)c3ccccc3n12 | ? | 0% | 26% | 4%
CC(Sc1nnnn1-c1ccccc1)C(=O)Nc1ccc(N2CCN(C)CC2)cc1 (configuration not stated) | -2% | -4% | 22% | 5%
CN(CC(=O)Nc1ccc(F)cc1)CC(=O)N1CCCCCC1 | -15% | nt | ? | 1%
CCC/C(O)=C1\C(=O)CC(c2ccccc2)CC1=NCCc1c(C)[nH]c2ccccc12 (configuration not stated) | 2.6µM* | 20% | ? | -12%
O=C(CCS(=O)(=O)c1ccc(Br)s1)NC1CCCC1 | nt | 2% | -52% | 5%

Compound activity (PubChem BioAssay)
